# Hits are enriched below; roughly 11% of the tested compounds scored in any of these assays.
# NS1 inh = inhibitors of influenza NS1 protein function; Potency, µM (titrated, usually from 46.1 µM), for inactives: at the top dose activity, positive = more growth; 0.4% of 270,000 active; calls by dose curve; note: actives are rising curves; nearly all actives have a fitted effect of over 50% in size
#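 Recovery from NS1-induced slow growth read by OD600 in budding yeast switched to galactose assay medium (pH 6.0, -URA) at 1:100 dilution. Compound 23 nl per well; the matching strain lacking NS1 serves as control.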
# Pf growth 96h = P. falciparum growth inhibition at 96 hours; P. falciparum luciferase reporter growth, 96 h; Potency, µM (doses to about 28.7 µM), without a hit: top-dose activity change, negative = inhibition, hits mostly inhibitors; 6.9% of 320,000 active; AID 504834; note: % is set by controls: 0 for no effect and ±100 for the full control effect
#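 Parasite growth measured via integrated firefly luciferase reporter in P. falciparum. Infected erythrocytes at 2% hematocrit, 0.05% parasitemia final were treated 96 hours at 37 C under 5% CO2, and luminescence was read.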
# Pf growth 48h = P. falciparum growth inhibition at 48 hours (one generation) | 5.9% of 310,000 active | P. falciparum luciferase growth in erythrocytes, 48 h | Potency, µM (top dose mostly 28.7 µM), without a hit: top-dose activity change, negative = inhibition, actives largely listed as inhibitors | AID 504832; note: % is set by controls: 0 for no effect and ±100 for the full control effect
#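 Luciferase-expressing P. falciparum in infected erythrocytes (2% hematocrit, 0.1% parasitemia final) in RPMI 1640/0.5% Albumax were exposed to compound for 48 hours at 37 C, 5% CO2; growth read as luminescence.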
# AMA1-RON2 inh = AMA1-RON2 (P. falciparum) interaction inhibition | Potency, µM (titrated, usually from 58.2 µM), inactives show top-dose activity change, negative = inhibition, actives largely listed as inhibitors | AlphaScreen AMA1-biotinylated RON2 peptide binding | 0.2% of 360,000 active | AID 720542;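 note: 0% = vehicle wells and -100% = peptide control; nearly all actives have a fitted effect of over 45% in size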
#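 AMA1 (3D7) with his tag at 25 nM final met compounds first, then biotinylated RON2 peptide at 25 nM; detection used donor plus acceptor beads, 10 µg/mL apiece, read by AlphaScreen after 30 min at room temperature.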
# Sm TGR block = S. mansoni TGR enzyme inhibition; 3% of 360,000 active; purified TGR, DTNB reduction, TNB absorbance 405 nm; Q962Y6; Potency, µM (doses to about 114 µM), without a hit: at the top dose activity change, negative = inhibition, hits mostly inhibitors; AID 485364; note: % is set by controls: 0 for no effect and ±100 for the full control effect; nearly all actives have a fitted effect of over 60% in size
#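 Kinetic colorimetric format: TGR-catalysed, NADPH-driven DTNB reduction monitored via TNB absorbance. Enzyme dispensed at 20 nM; compound exposure 15 min at room temperature before reaction start.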
# Active calls of the source: *; ? = inconclusive; nt = no result given; [ ] = another dose, or the depositor's remark. Unless noted, calls come from the whole dose curve; as a rule, active = well fitted curve in the direction sought with a large enough effect; inconclusive = small, poorly fitted or top-dose-only effect, or another doubt; inactive = no such curve, though single readings can be large; an effect the other way counts as inactive or inconclusive. Potency is the fitted concentration of half-maximal effect.
SMILES,NS1 inh,Pf growth 96h,Pf growth 48h,AMA1-RON2 inh,Sm TGR block
CCOC(=O)c1c(Nc2ccc(Cl)cc2)sc(/C=C2\C=Nc3ccccc32)c1O,1.2%,nt,4.15µM*,13.2%,6.2%
O=C(CSc1nc2cc(C(=O)O)ccc2c(=O)n1-c1ccc(F)cc1)Nc1ccc(F)c(F)c1F,14.0%,?,nt,8.5%,3.5%
N#CC1=C(N)N=C(SCc2cccc3ccccc23)C(C(N)=O)C12CCCCC2 (stereo unspecified),8.2%,11.7µM*,nt,-4.7%,-3.5%
COc1cc(OC)cc(-c2sc3ccc(OC)cc3c2C#CCCO)c1,nt,?,0.0%,-4.3%,25.1µM*
O=C(COc1ccc(/C=N/NC(=O)c2ccncc2)cc1)Nc1ccccc1,-8.1%,-10.4%,20.0%,55.4%,5.4%
CC(C)(C)c1nc(SCC(=O)N2CC(=O)Nc3ccccc32)c2ccccc2n1,2.4%,4.6%,-18.9%,-3.1%,1.1%
CCCSc1nc(O)c(C(c2ccc(OC)c(O)c2)c2c(O)nc(SCCC)n(C)c2=O)c(=O)n1C,9.5%,-22.8%,-14.5%,2.2%,12.6µM*
Cc1cc(C)c(NC(=O)c2ccc3nccnc3c2)c(C)c1,nt,3.3%,?,1.3%,0.8%
CCS(=O)(=O)N1CC(=O)N(c2ccc(Cl)cc2C)C(C)(C(=O)NC2CCCCCC2)C1 (stereo unspecified),nt,nt,nt,nt,-2.7%
COc1ccc(NC(=O)Nc2c(O)ccc3ccccc23)cc1,nt,nt,nt,-12.7%,nt
COc1cc(COc2ccc3c(C)c(Cc4ccccc4)c(=O)oc3c2C)cc(OC)c1OC,-1.1%,1.85µM*,?,-5.2%,-7.5%
CCCCCCc1c(O)nc(SCCN(C)C)[nH]c1=O,-3.3%,38.2%,9.0%,-12.2%,0.0%
COc1ccccc1NC(=O)CSC1=Nc2ccccc2C2=NC(CCC(=O)NCc3ccco3)C(=O)N12 (stereo unspecified),nt,nt,nt,nt,-15.5%
CCCCCC(=O)Nc1cccc(C2=NOC3(C2)C[C@H](C(N)=O)N(C(=O)COc2ccc(Cl)cc2)C3)c1 (stereo partly specified),0.1%,?,?,12.5%,11.6%
COC(=O)c1ccc(CNC(=O)CNc2cc(C(F)(F)F)ccc2N2CCOCC2)cc1,-12.6%,8.28µM*,nt,-13.4%,7.3%[11.4 µM]
CC1(C)O[C@H]2C[C@@H]3[C@H]4CCC5=CC(=O)CC[C@@]5(C)[C@]4(F)[C@@H](O)C[C@@]3(C)[C@@]2(C(=O)CCl)O1,nt,4.05µM*,5.1µM*,nt,nt
O=C(COc1ccc2c3c(c(=O)oc2c1)CCC3)Nc1ccccn1,1.4%,188.6%,128.2%,7.5%,1.4%
Cc1cc(Cl)ccc1NC(=S)NCc1cccs1,-6.8%,?,-17.2%,31.0%,3.4%
C=C(C)CNC(=S)Nc1cccc(N)n1,0.2%,8.5%,-13.2%,-7.0%,2.82µM*
CC(C)C(c1nnnn1C1CCCC1)N1c2ccccc2CC1C (stereo unspecified),-12.5%,?,3.7µM*,1.3%,6.7%
CCOC(=O)c1c(-c2ccccc2)csc1NC(=O)c1ccc(N2C(=O)CCC2=O)cc1,16.0%,103.6%,42.1%,0.5%,5.5%
COc1ccccc1N1CCN(C(=O)c2oc3ccccc3c2N)CC1,nt,nt,nt,nt,-2.3%
COc1ccc(C(=O)Nn2c(C)nc3ccccc3c2=O)c(OC)c1,-2.1%,1.17µM*,21.7%,-6.2%,-0.2%
Cc1ccc(-n2c(=O)c3ccc(C(=O)NCc4ccco4)cc3n(Cc3ccccc3Cl)c2=O)cc1,nt,nt,nt,nt,-19.0%
CCOC(=O)c1oc2c(c1C)-c1nn(Cc3cccc(Cl)c3)cc1CC2,nt,nt,nt,nt,-0.7%
COc1ccc(C(=O)CCN2CCN(c3ccccc3OC)CC2)cc1,nt,?,16.8%,-12.7%,0.562µM*
COc1ccc(C(CNC(=O)c2ccc(S(=O)(=O)Nc3cccc(C)c3C)cc2)N2CCOCC2)cc1 (stereo unspecified),nt,nt,nt,74.1%,nt
COc1ccccc1N(CC(O)Cn1c2ccccc2c2ccccc21)S(=O)(=O)c1ccccc1 (stereo unspecified),?,10.4µM*,11.7µM*,-15.4%,6.6%
O=C(N/C(=C/c1cccs1)C(=O)N1CCOCC1)c1cccs1,3.7%,9.28µM*,-1.6%,15.5%,-20.7%

# Screening data deposited in PubChem by National Center for Advancing Translational Sciences (NCATS).
